TAG inh – inhibitors of triacylglycerol accumulation, primary screen, cell-based, uHTS, fluorescence, H9c2. H9c2 cells, Nile Red lipid (TAG) fluorescence; cells loaded with 200 µM oleic acid. AID 651582, 2012. inhibition, % at 12.5 µM. 230,000 tested, 0.66% active;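 active = pattern-corrected inhibition of lipid staining of at least 50% with the nuclear-stain viability signal not falling by more than 50%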;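 note: 0% = DMSO wells and 100% = triacsin C control wells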
Kir21 block – inhibitors of mouse Kir2.1 inward-rectifier potassium channel; Inward rectifier potassium channel 2 (Mus musculus), P35561; 310,000 tested, 0.85% active; B-score at 10 µM; HEK293-Kir2.1, FluxOR thallium flux fluorescence; stronger effect = lower value;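 active = fluorescence ratio B-score at or below minus 3 SD of library scores, with starting-brightness B-score within 2 SD, cut at about -4.2 in these data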;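 note: channel flux triggered by added potassium and thallium sulfate stimulus; B-score of peak minus minimum fluorescence over baseline after thallium stimulus; more negative B-score means stronger Kir2.1 block with less thallium influx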
Target sequence (P35561 whole entry, looked up): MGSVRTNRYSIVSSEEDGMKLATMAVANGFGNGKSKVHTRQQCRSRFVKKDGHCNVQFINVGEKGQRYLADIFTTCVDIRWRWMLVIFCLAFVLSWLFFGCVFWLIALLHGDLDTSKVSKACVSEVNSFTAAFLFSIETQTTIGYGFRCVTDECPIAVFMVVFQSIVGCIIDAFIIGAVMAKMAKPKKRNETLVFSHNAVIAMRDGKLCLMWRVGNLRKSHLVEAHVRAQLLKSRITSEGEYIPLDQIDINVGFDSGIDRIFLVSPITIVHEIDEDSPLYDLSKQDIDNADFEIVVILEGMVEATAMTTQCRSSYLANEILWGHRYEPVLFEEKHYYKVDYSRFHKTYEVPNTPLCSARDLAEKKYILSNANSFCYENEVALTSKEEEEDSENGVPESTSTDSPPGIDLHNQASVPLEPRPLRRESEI
CHT block – inhibitors of human choline transporter CHT; High affinity choline transporter 1 (Homo sapiens), Q9GZV3; CHT-expressing cells, membrane potential dye, choline response; stronger effect = lower value; B-score at 10 µM; 310,000 tested, 0.86% active; AID 488975, 2010;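 active = B-score over 3 SD under the library average, and starting fluorescence ratio not unusually high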;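 note: choline stimulus applied at its EC90 after an EC20 pre-addition; B-score computed on integrated fluorescence ratio after choline addition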
CHT allo act – CHT positive allosteric modulators, primary screen, cell-based, membrane potential dye, choline EC20; CHT-expressing cells; stronger effect = higher value; LV-AA mutant CHT in HEK293 cells; B-score at 10 µM; 310,000 tested, 0.49% active;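 active = initial fluorescence not abnormally high and integrated response B-score, plate-corrected, over 3 SD above library mean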
CHT act confirm – CHT activators, confirmation, cell-based, membrane potential dye, duplicate; shares compounds with CHT allo act; CHT-expressing cells, membrane potential dye fluorescence (FDSS); % of choline EC20–EC90 response window; HEK293 expressing CHT LV-AA mutant; choline added at its EC20; activation, % at 10 µM; 2,500 tested, 91% active; AID 504833, 2011;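 active = primary screen active, with duplicate mean activation above negative control mean plus 3 SD, cut at about 11% in these data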
HEK293 MP dye – membrane potential response in parental HEK293 cells, counter-screen for CHT activator project, cell-based, membrane potential dye; shares compounds with CHT allo act; membrane potential dye fluorescence (FDSS); measured after EC20 choline addition; 2,500 tested, 62% active; ratio readout change at 10 µM, hits read low;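 active = duplicate-averaged ratio beyond 3 SD from buffer wells, up or down, though filed actives are nearly all decreases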
Numbers without * were called inactive; i = inactive; · = not tested or not shown. Sampled rows, rich in hits. Any-hit rate of the full collection: about 2%.

SMILES | TAG inh | Kir21 block | CHT block | CHT allo act | CHT act confirm | HEK293 MP dye
N#CC1C(C#N)C2CCC1C1C2N1c1ccccc1 (stereo unspecified) | 9.6 | · | · | · | · | ·
Cc1ccccc1OCCCn1cc(C(=O)C(=O)N2CCOCC2)c2ccccc21 | 1.2 | -2.65 | i | i | · | ·
Cc1cc(N2CCN(C)CC2)nc2ccccc12 | · | -0.34 | i | 7.02* | 48.9* | -50.5*
Nc1c(C(=O)NCc2ccco2)c2nc3ccccc3nc2n1CCN1CCOCC1 | · | 1.32 | i | 6.41* | 19.8* | -20.5*
O=C1C2CCCN2C(c2ccncc2)N1c1ccc(Cl)c(Cl)c1 (stereo unspecified) | -0.3 | 0 | i | i | · | ·
CC[n+]1c(/C=C/N(C)c2ccccc2)sc2ccc(Cl)cc21 | · | 0.38 | i | i | 14.9* | -39.5*
CN(C)c1nc(-c2ccccc2)[n+](C)s1 | -8.4 | 0.49 | i | i | 26.2* | -48.7*
CSc1nc(N2CCN(C)CC2)c2ccccc2n1 | 9.1 | 0.12 | i | 6.33* | 46.7* | -67.8*
O=C(CCCN1CCC2(CC1)C(=O)NCN2c1ccccc1)c1ccc(F)cc1 | 7.1 | -0.38 | i | i | · | ·
CNc1cc(N2CCNCC2)ccc1[N+](=O)[O-] | · | 0.51 | i | i | 38.5* | -48.8*
O=[N+]([O-])c1ccc(-[n+]2c(-c3ccccc3)cc(-c3ccccc3)cc2-c2ccccc2)cc1 | · | -2 | i | i | 65.6* | -28.1*
C[n+]1c(-c2ccccc2)cc(-c2ccc(O)cc2)cc1-c1ccccc1 | -3.8 | -0.46 | i | 6.96* | 55.4* | -57.6*
CN1CCN(C(=O)OC2c3nccnc3C(=O)N2c2ccc(Cl)cn2)CC1 (stereo unspecified) | · | 0.37 | i | 9.83* | 67.7* | -59.6*
O=[N+]([O-])c1ccc(CN2CC=C(c3ccccc3)CC2)cc1 | · | 1.67 | i | i | · | ·
Cc1cc(C)c2c(ccc3cccc[n+]32)c1 | -20.7 | 0.25 | i | 6.31* | 72.1* | -55.1*
Cc1ccc(NC(=O)c2cn(CCC#N)nc2-c2ccc3c(c2)OCCO3)c([N+](=O)[O-])c1 | · | -1.35 | i | i | · | ·
COC/C=C1\CN2C3C[C@@H]1[C@H]1COC4=Nc5cc(OC)c(OC)c(OC)c5[C@@]43C[C@@H]12 | · | -0.36 | i | i | · | ·
COc1cccc(CNCCc2ccccc2)c1OC | -2.5 | 1.95 | i | i | · | ·
O=C(Cn1c(=O)c(C(F)(F)F)nc2ccccc21)N1CCC2(CC1)OCCO2 | · | -0.84 | i | i | · | ·
C[C@]12CC[C@H](O)CC1=CC(=O)C1C2CC[C@]2(C)C(=O)[C@H](O)CC12 (stereo partly specified) | -0.9 | · | · | · | · | ·
C[n+]1c(-c2ccccc2)sc2ccccc21 | · | 0.08 | i | i | 51.5* | -42*
COc1cc(CNCCc2ccc3c(c2)OCO3)ccc1O | -2.6 | 0.87 | i | i | · | ·
COc1ccc(-c2nn(Cc3ccccc3)cc2C(=O)NC2CC2)cc1OC | 4.3 | · | · | · | · | ·
C[n+]1ccc(-c2cc[n+](C)cc2)cc1 | 0.3 | · | i | 10.9* | 85.4* | -100*
C/C1=C\[C@@H](C)C/C=C/[C@H]2[C@@H]3O[C@]3(C)[C@@H](C)[C@H]3[C@H](Cc4c[nH]c5ccccc45)NC(=O)[C@]32C(=O)/C=C/C(=O)[C@@H]1O | · | -2.06 | i | i | · | ·
CCOc1cc2c(cc1OCC)-n1cccc1C(c1ccc(C)cc1C)NC2 (stereo unspecified) | · | -0.33 | i | i | · | ·
CC=C(C)C1(CCC)C(=O)NC(=S)NC1=O | 8.7 | · | · | · | · | ·
CCOC(=O)CNC(=S)N1CC2C[C@@H](C1)Cn1c2cccc1=O | · | 1.86 | i | i | · | ·
Cc1sc2ccccc2c1CC1=NCCN1 | -4.8 | · | i | 7.8* | 45.8* | -50*
Cc1ccc(-c2cc(-c3ccccc3)cc(-c3ccccc3)[n+]2-c2ccccc2C(=O)O)cc1 | -23.9 | -1.97 | i | i | · | ·
